This is part of a sample that, as a whole, favours compounds with a hit. Of some 83,000 tested, about 20% had one in any assay.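 48-hour exposure, single concentration, 96-well plates; percent growth endpoint where 0 means no net growth. Active: below 10.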 Values without a mark were called inactive. Activity calls are given as the source filed them.
How the values were obtained:
Experiment in all cases: NCI-60 one-dose screen, 48 h (100 = growth as untreated, 0 = no growth, -100 = all killed)
Conditions in all cases: 10 µM unless noted
NCI-H23 lung = test system: NCI-H23 lung
NCI-H226 lung = test system: NCI-H226 lung
NCI-H322M lung = test system: NCI-H322M lung
HOP-62 NSCLC = test system: HOP-62 NSCLC
NCI-H460 lung = test system: NCI-H460 lung
HOP-92 NSCLC = test system: HOP-92 NSCLC
NCI-H522 lung = test system: NCI-H522 lung
A549/ATCC NSCLC = test system: A549/ATCC NSCLC
786-0 renal = test system: 786-0 renal
COLO 205 colon = test system: COLO 205 colon
DU-145 prostate = test system: DU-145 prostate
K-562 leukemia = test system: K-562 leukemia
MALME-3M melanoma = test system: MALME-3M melanoma
MDA-MB-231 breast = test system: MDA-MB-231 breast
RXF 393 renal = test system: RXF 393 renal
SF-268 CNS = test system: SF-268 CNS
SF-295 CNS = test system: SF-295 CNS
SF-539 CNS = test system: SF-539 CNS
UACC-257 melanoma = test system: UACC-257 melanoma
M14 melanoma = test system: M14 melanoma

SMILES | growth (NCI-H23 lung) [%] | growth (NCI-H226 lung) [%] | growth (NCI-H322M lung) [%] | growth (HOP-62 NSCLC) | growth (NCI-H460 lung) | growth (HOP-92 NSCLC) [%] | growth (NCI-H522 lung) [%] | growth (A549/ATCC NSCLC) | growth (786-0 renal) | growth (COLO 205 colon) | growth (DU-145 prostate) | growth (K-562 leukemia) [%] | growth (MALME-3M melanoma) [%] | growth (MDA-MB-231 breast) | growth (RXF 393 renal) | growth (SF-268 CNS) | growth (SF-295 CNS) [%] | growth (SF-539 CNS) | growth (UACC-257 melanoma) [%] | growth (M14 melanoma)
COC(C(=O)[C@@H](O)[C@@H](C)O)[C@@H]1Cc2cc3cc(O[C@H]4C[C@@H](O[C@H]5C[C@@H](O)[C@H](O)C(C)O5)[C@H](O)C(C)O4)cc(O)c3c(O)c2C(=O)[C@H]1O[C@H]1C[C@@H](O[C@H]2C[C@@H](O[C@H]3C[C@@H](OC)[C@H](O)C(C)O3)[C@@H](O)C(C)O2)[C@H](O)C(C)O1 (stereo not given in full) | 47.4 | 38.8 | 50.2 | 18.8% | 18.7% | 64.2 | 15.5 | 19.2% | 50.7% | 31.2% | 53.5% | 38.6 | 25.8 | 43.2% | 27.6% | 49.9% | 30.7 | 38.1% | 19.9 | 57.2%
O=C(CSc1nc2sc3c(c2c(=O)n1-c1ccccc1)CCCCC3)N/N=C/c1ccc(F)cc1 | 37.7 | 86.9 | 67.5 | 19.9% | 1.12% (active) | 82.6 | 44.3 | 9.73% (active) | 64.1% | 33% | -0.517% (active) | 64.2 | 11.3 | -26.1% (active) | 5.3% (active) | 7.96% (active) | 16.9 | -39.9% (active) | 74.6 | 51.6%
Cc1ccccc1NC(=O)c1sc2nc(C)c(C(=O)/C=C/c3ccccc3)cc2c1N | 43.3 | 26.2 | 55.5 | 9.21% (active) | 0.299% (active) | 37 | 17.9 | 14.3% | -16.9% (active) | 64.1% | 10.5% | 13 | 59.7 | 3.85% (active) | -26.7% (active) | 11.8% | 14 | -34.4% (active) | 68.5 | 4.85% (active)
COc1ccc(Cc2cc(-c3ccccc3)nn(Cc3ccccc3)c2=O)cc1OC | 39.4 | 52 | 82.4 | 69.1% | 33.9% | 28 | 37 | 20% | 35.8% | 9.24% (active) | 73.8% | 22.2 | 23.4 | 43.6% | 42.4% | 57% | 28.8 | 63.4% | 34.4 | 38%
CCOC(=O)/C=C1\S/C(=N\Nc2cc(=O)[nH]c3ccc(Cl)cc23)N(c2ccccc2)C1=O | 90.5 | 89.6 | 98.6 | 88% | 102% | 91.7 | 79.7 | 105% | 93.8% | 65% | 96.7% | 54.1 | 92.6 | 92.2% | 77.2% | 96% | 102 | 99.6% | 95.6 | 87.3%
CCN(c1ccc(Cl)cc1)c1nc(-c2ccc([N+](=O)[O-])cc2)cs1 | 92 | 91.9 | 86.7 | 99.6% | 99.6% | 83.6 | 82.8 | 97.6% | 89% | 113% | 103% | 88.9 | 80.5 | 90.6% | 113% | 110% | 100 | 99.6% | 104 | 99.7%
CCOC(=O)c1cc(C(=O)c2cc(OC)c(OC)c(OC)c2)n2ccc(-c3ccncc3)cc12 | 94.8 | 95.9 | 106 | 90.1% | 97.4% | 65.8 | 68.7 | 80% | 90.2% | 103% | 103% | 98.7 | 87.5 | 70.2% | 95.3% | 96.4% | 113 | 93.9% | 80.8 | 101%

From PubChem BioAssay (NCI)
